Screening results as filed in PubChem.
SMN2 splice enh – SMN2 splice variant enhancement; 210,000 compounds, 2.8% hits; Potency, µM (series often up to 46.1 µM), without a hit: top-dose activity change, positive = activation, actives largely listed as activators; HEK293 SMN2-luciferase splicing reporter, luminescence, 30-36 h; AID 1458; also: % of control where 0% means no effect; nearly all actives have a fitted effect of over 55% in size
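qHTS luciferase splicing reporter: luminescence rises when SMN2 exon 7 is included in transfected HEK293 cells. Compound exposure lasted 30-36 h at 37C, with 4.5 mM final sodium butyrate as control, followed by a ONE-Glo read.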
Rab9 prom act – activators of Rab9 promoter; Huh7 Rab9 promoter-luciferase reporter, luminescence, 24 h; Potency, µM (top dose mostly 9.22 µM), inactives show at the highest dose activation, negative = inhibition, most hits filed as activators; 320,000 compounds, 2.8% hits; AID 485297; also: % of control where 0% means no effect; nearly all actives have a fitted effect of over 60% in size
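Rab9 promoter-driven luciferase in stably transfected Huh7 cells; 1500 cells/well rested 2 h, exposed to compound in DMSO for 24 h at 37 °C, 5% CO2. Luminescence read 10 min after adding luciferase reagent at ambient temperature.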
Luc counter – Kinase-Glo luciferase inhibition (counter-screen); Potency, µM (titrated, usually from 38.3 µM), without a hit: at the highest dose activity change, negative = inhibition, most hits filed as inhibitors; Kinase-Glo luciferase, ATP luminescence, 8 min; Q27757; 200,000 compounds, 0.28% hits; also: % is scaled to controls: 0 for no effect and ±100 for the full control effect; nearly all actives have a fitted effect of over 60% in size
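Light output from Kinase-Glo luciferase with luciferin and 10 uM ATP in 50 mM imidazole pH 7.2, KCl, MgCl2, Tween 20, BSA; compound pin-delivered, 8-min ambient incubation, then luminescence read.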
ELG1 genotox – inducers of genotoxicity in HEK293T ELG1-luciferase cells | Potency, µM (titrated, usually from 46 µM), without a hit: at the highest dose activity change, positive = activation, usual class: activators | 330,000 compounds, 1.3% hits | HEK293T ELG1-luciferase reporter, luminescence, 16 h; also: % of control where 0% means no effect; nearly all actives have a fitted effect of over 60% in size
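Cells (2,000/well) expressing the ELG1-luciferase fusion are dosed by pin tool and kept 16 hr at 37 °C, 5% CO2. Signal comes from ONE-Glo luciferase reagent after 30 min at room temperature.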
NPC1 promoter act – activators of NPC1 promoter | Huh7 NPC1 promoter luciferase reporter, 24 h | Potency, µM (top dose mostly 9.22 µM), without a hit: at the top dose activation, hits mostly activators | 320,000 compounds, 2.4% hits; also: % of control where 0% means no effect; nearly all actives have a fitted effect of over 60% in size
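Compounds in DMSO were transferred onto Huh7 NPC1-luciferase reporter cells pre-incubated 2 h; after 24 h at 37 °C, Amplite reagent was dispensed and luminescence recorded 10 min later.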
FLuc modulator – counter-screen for miR-21 project: firefly luciferase inhibitors or activators | P08659 | purified FLuc, Km substrates, luminescence inhibition | Potency, µM (top dose mostly 57.5 µM), without a hit: top-dose activity change, negative = inhibition, most hits filed as inhibitors | 360,000 compounds, 6.9% hits | AID 588342;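 also: plate controls were vehicle for no effect and reference inhibitor for full effect; nearly all actives have a fitted effect of over 55% in size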
Target sequence (P08659 whole entry, looked up): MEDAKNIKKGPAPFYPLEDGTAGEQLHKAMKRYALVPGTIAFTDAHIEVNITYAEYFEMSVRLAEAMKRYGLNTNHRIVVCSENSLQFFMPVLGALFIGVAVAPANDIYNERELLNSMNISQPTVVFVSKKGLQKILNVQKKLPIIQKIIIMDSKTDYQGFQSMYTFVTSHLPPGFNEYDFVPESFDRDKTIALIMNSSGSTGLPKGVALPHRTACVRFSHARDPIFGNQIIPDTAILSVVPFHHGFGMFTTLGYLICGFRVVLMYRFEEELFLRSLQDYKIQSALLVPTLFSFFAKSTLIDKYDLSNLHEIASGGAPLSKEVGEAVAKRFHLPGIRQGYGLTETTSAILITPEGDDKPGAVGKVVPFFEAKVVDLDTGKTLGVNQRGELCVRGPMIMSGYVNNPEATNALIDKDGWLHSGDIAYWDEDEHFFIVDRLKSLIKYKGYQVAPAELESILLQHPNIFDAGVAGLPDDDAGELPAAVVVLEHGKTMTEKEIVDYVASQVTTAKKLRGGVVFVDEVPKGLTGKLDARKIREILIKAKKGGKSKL
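Purified P. pyralis luciferase (10nM final) with 10uM D-luciferin and 10uM ATP (Km levels) in 50mM Tris acetate pH 7.5, 10mM Mg acetate, 0.01% Tween-20, 0.05% BSA; qHTS 6-point titration, ~60 µM downward; luminescence read.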
* marks the source's active call; other numbers are inactive results; ? = inconclusive; . = no result given; ! = a repeat was not active; [ ] = dose if it differs, or a comment. Rows were chosen to be rich in hits. Some 7.3% of all compounds tested hit in one or more screens of this group. Calls follow the shape of the dose curve; as a rule, active = well fitted curve in the direction sought with a large enough effect; inconclusive = small, poorly fitted or top-dose-only effect, or another doubt; inactive = no such curve, though single readings can be large; an effect the other way counts as inactive or inconclusive. Potency is read from the fitted curve at half-maximal effect.

SMILES | SMN2 splice enh | Rab9 prom act | Luc counter | ELG1 genotox | NPC1 promoter act | FLuc modulator
O=C(O)c1cccc(NC(=S)NC(=O)c2ccc3ccccc3c2)c1 | . | ? | . | ? | ? | 1.3µM*
COc1ccc(CCCC(=O)N/N=C/c2cccc(OC)c2O)cc1C | -90% | -25% | -1% | ? | -8% | 17µM*
Cc1ccsc1/C=N/NC(=O)c1nnn(-c2nonc2N)c1-c1ccc2c(c1)OCO2 | . | -4% | . | -7% | -3% | -15%
O=C(NNc1nc2c(F)cccc2s1)c1cc(=O)c2ccccc2o1 | . | ? | . | ? | ? | 5.4µM*
C/C(=N\NC(=O)c1cccc(F)c1)c1cccc(NC(=O)c2ccc(F)cc2)c1 | . | 3% | -5% | 2% | 8% | ?
Nn1c(Nc2ccccc2)nc2sc3c(c2c1=O)CCCC3 | ? | 0% | -3% | 10% | 2% | 15µM*
Cc1ccc2sc(NNC(=O)c3cc(=O)c4ccccc4o3)nc2c1C | . | 19% | . | ? | 16% | 9.5µM*
Cc1ccccc1NS(=O)(=O)c1ccc2[nH]cc(C(=O)NC3CCCCC3)c(=O)c2c1 | . | -4% | . | . | -2% | ?
COc1cccc(NC(=O)COc2ccc3c(c2)CCC3)c1 | -1% | 1% | 1% | 17% | 5% | 15µM*
C/C(=N\Nc1cc(N2CCOCC2)ncn1)c1ccc(O)cc1 | . | 3% | . | 9% | 0% | 19µM*
Cn1c(-c2ccc(F)cc2)cnc1SCC(=O)Nc1ccccc1N1CCOCC1 | 13µM* | 1.3µM* | -7% | 1.8µM* | 1.6µM* | 0.95µM*
O=c1[nH]c2cc(Cl)c(Cl)cc2[nH]c1=O | 11µM*! | 16%[46.1 µM] | -2% | . | 24%[46.1 µM] | .
O=C(CN1C(=O)S/C(=C\c2ccccc2)C1=O)NC1CCS(=O)(=O)C1 (configuration not stated) | . | -4% | . | 0% | 1% | 3%
Cc1ccc(OCCn2cnc3ccccc3c2=O)c([N+](=O)[O-])c1 | 16µM* | 1.8µM* | -4% | ? | 2.8µM* | ?
CC(C)(C)NC(=O)Nc1ccccc1C(N)=O | -5% | -1% | -2% | -2% | -1% | 1%
O=C(O)CCCNc1cc(N2CCC3(CC2)OCCO3)c2noc3c2c1C(=O)c1ccccc1-3 | -36% | 2.2µM* | -23% | ? | 4µM* | 11µM*
CC1=NCC[N@@+]1(CCc1ccccc1)Cc1ccccc1 | -18%[9.22 µM] | . | -2%[7.66 µM] | . | . | .
CN(C(=O)CSc1nc2ccccc2n1CC(=O)NCc1ccc(F)cc1)c1ccc(F)cc1 | . | . | . | . | . | -10%
COc1ccc(C(=O)Nn2c(SCC(=O)NCc3ccccc3)nc3ccccc3c2=O)cc1 | ? | 0.13µM* | -18% | 0.082µM* | 0.4µM* | 2.7µM*
Clc1ccc(/C=N/Nc2nnc(-c3ncc[nH]3)c3ccccc23)cc1 | ? | 2.8µM* | -8% | -4% | 4.5µM* | 0.85µM*
CC1(C)OC(=O)C(=NNc2ccc(Br)cc2)C(=O)O1 | -29% | -4% | 5% | 2% | -2% | 19µM*
COc1ccc(OC)c(CCNC(=O)c2cc3c(=O)oc4ccc(C)cc4c3s2)c1 | -1% | . | . | . | . | -2%
O=C(CSc1ncc2c(n1)-c1ccccc1N(Cc1ccc(F)cc1)S2(=O)=O)c1ccc(Cl)cc1 | . | . | . | . | . | 2%
Cc1ccc(CCNC(=O)CN2C(=O)COc3ccc(S(=O)(=O)N4CCCCCC4)cc32)cc1 | . | . | . | . | . | -15%
CC1CN(C(=O)c2cccc(COc3ccccc3Cl)c2)CC(C)O1 (configuration not stated) | 11µM* | ? | 1% | ? | 3.5µM* | 15µM*
SMILES | SMN2 splice enh | Rab9 prom act | Luc counter | ELG1 genotox | NPC1 promoter act | FLuc modulator
CCOC(=O)c1cc(-c2ccc(OC)cc2)n(CCC(=O)NC2CCCCC2)c1C | . | . | . | . | . | -9%
Cc1ccc(CNC(=O)C2CCCN(c3ncnc4onc(-c5ccc(F)cc5)c34)C2)cc1 (configuration not stated) | . | . | . | . | . | 2%
CC1(C)NC(=O)N(CCCCOc2ccc3ccccc3c2Cl)C1=O | -12% | 16% | -4% | ? | ? | 21µM*
Cn1c(/C(C#N)=C/c2ccc(C(F)(F)F)cc2)nc2ccccc21 | -10% | . | . | . | . | 6.7µM*
CCOc1ccccc1-c1noc(CSc2nnc(-c3ccncc3)n2-c2ccc(F)cc2)n1 | 0% | . | . | . | . | -10%
CCCCOc1ccc(C(=O)N2CCCC2)cc1 | 11µM* | 25% | -16% | 18µM* | 21% | ?
CCc1ccc(-c2cc(C(=O)NCc3ccccn3)c3ccccc3n2)cc1 | 2% | 26% | ? | -13% | 2% | 0.85µM*
Cc1ccc(S(=O)(=O)N(C)C)cc1NC(=O)COC(=O)/C=C/c1ccc2c(c1)OCO2 | 3% | 1% | -3% | 0% | -1% | 21µM*
O=C(NC(=S)Nc1ccc(F)c([N+](=O)[O-])c1)c1ccccc1F | 10% | -4% | 1% | 11% | 0% | ?
CCOc1ccc2nc(N3CCCC(C(=O)NCCCN4CCOCC4)C3)sc2c1 (configuration not stated) | 13µM* | 30% | 2% | ? | 22% | 13µM*
Cc1ccc(N/N=C/c2ccncc2)cc1 | . | 3.2µM* | . | ? | ? | 12µM*
Cc1ccc(NC(=O)c2cc(-c3ccco3)on2)cc1 | -7% | -1% | 4% | ? | -1% | 2.1µM*
Cc1ccccc1OCc1nc2c3cnn(C)c3ncn2n1 | ? | 2.8µM* | -8% | 5.8µM* | 4µM* | ?
Cc1c(Cl)cccc1NC(=O)CSc1nc(=O)[nH]c2c1CCCC2 | . | . | . | . | . | -5%
Cc1cccc(Cc2c(C)nc3nc(SCc4ccccc4F)nn3c2C)c1 | . | . | . | . | . | -11%
